Holding throughout (assay): DAPPL (digital affinity profiling via proximity ligation, sequencing); 10 mM Tris-HCl pH 7.5, 50 mM NaCl, 1 mM DTT, 4% glycerol, room temperature, 30 min; GST-TFs on glutathione beads, 16-mer random dsDNA library, 0.1% formaldehyde crosslink after washing; high values mean tight binding
What all share (settings): protein: recombinant; tags: N-terminal GST; dsDNA, one strand shown

One test has as its target T1, FLI1 (Homo sapiens, UniProt Q01543 1-452).
T1 sequence: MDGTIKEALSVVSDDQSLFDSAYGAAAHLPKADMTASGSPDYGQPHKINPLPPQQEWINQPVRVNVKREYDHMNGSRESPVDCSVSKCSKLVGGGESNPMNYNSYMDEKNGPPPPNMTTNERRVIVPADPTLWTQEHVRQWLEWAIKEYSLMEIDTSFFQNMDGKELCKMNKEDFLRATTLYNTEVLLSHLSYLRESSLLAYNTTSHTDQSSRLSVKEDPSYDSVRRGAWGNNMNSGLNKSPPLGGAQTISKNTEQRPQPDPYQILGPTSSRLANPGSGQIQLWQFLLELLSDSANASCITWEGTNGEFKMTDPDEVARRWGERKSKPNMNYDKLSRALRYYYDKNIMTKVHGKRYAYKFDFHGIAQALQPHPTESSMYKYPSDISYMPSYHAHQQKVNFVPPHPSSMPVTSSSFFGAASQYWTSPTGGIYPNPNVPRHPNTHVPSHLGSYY
The method, boiled down: (§1)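 Pools of DNA-barcoded human transcription factors, expressed in yeast as GST fusions on glutathione beads and combined with a tag-only sample, were incubated with 200 nmole of a 16-mer random double-stranded DNA library. Incubation took 30 min at room temperature in Tris/NaCl/DTT/glycerol buffer and was followed by washing, 0.1% formaldehyde crosslinking, proximity ligation (BsaI/T4 ligase, 1 h, 37 °C), PCR amplification and sequencing on an Illumina NextSeq500. Binding signal is the ratio of a hexamer's read frequency for a factor to its frequency for the tag-only sample.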

The target of the next test is T2, ELK1 (Homo sapiens, UniProt P19419 1-428).
T2 sequence: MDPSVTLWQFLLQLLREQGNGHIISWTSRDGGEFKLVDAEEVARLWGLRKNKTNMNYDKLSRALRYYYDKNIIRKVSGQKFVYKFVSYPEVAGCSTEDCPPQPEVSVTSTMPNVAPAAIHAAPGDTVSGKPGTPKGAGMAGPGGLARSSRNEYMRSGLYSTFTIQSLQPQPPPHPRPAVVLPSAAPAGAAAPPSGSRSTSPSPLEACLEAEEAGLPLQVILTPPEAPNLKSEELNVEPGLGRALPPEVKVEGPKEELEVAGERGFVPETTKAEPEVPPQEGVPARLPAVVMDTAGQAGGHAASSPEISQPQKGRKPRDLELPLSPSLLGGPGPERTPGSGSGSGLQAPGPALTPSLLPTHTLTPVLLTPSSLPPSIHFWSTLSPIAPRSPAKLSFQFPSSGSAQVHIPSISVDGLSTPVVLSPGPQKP
In short, it runs like this: as §1

In another test the target is T3, GABPA (Homo sapiens, UniProt Q06546 1-454).
T3 sequence: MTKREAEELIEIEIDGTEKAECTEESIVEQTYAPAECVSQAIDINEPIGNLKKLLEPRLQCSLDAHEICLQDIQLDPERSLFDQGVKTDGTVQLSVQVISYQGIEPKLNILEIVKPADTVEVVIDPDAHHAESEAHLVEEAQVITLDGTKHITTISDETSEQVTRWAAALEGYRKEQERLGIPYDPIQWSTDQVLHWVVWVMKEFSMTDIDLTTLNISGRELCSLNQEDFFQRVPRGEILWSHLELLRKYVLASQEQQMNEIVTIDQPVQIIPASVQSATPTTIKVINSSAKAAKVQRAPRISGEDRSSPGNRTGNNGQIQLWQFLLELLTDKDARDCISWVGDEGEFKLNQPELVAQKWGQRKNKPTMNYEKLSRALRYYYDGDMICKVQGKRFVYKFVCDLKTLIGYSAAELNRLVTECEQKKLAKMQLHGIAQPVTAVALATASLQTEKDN
In short, it runs like this:
as §1

The target of the next test is T4, ERG (Homo sapiens, UniProt P11308 1-479).
T4 sequence: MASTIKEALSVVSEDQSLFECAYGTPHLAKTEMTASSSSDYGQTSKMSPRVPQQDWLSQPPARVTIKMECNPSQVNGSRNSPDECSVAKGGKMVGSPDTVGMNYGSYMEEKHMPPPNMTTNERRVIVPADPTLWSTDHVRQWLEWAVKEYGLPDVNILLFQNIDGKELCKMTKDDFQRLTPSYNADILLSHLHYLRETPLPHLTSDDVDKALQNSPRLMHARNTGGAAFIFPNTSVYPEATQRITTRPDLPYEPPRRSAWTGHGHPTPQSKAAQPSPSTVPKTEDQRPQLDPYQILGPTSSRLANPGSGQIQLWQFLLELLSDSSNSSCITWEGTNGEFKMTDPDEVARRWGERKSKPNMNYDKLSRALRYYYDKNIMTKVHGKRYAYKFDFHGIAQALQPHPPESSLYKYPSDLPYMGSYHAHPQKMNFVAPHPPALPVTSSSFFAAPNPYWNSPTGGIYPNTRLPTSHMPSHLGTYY
In short, it runs like this: as §1

The next test concerns the target ELF1 (Homo sapiens, UniProt P32519 1-619). The method, boiled down: as §1
The next test addresses T5, EHF (Homo sapiens, UniProt Q9NZC4 1-300).
T5 sequence: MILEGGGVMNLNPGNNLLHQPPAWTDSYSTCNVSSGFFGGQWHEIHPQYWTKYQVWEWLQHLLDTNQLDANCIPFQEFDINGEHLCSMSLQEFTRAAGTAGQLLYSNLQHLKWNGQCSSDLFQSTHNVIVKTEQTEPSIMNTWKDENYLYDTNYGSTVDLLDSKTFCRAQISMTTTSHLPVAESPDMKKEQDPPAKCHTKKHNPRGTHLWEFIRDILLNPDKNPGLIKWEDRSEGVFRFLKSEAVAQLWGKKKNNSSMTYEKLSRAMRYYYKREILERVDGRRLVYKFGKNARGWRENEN
In short, it runs like this: as §1

The target in a further test is SPI1 (Homo sapiens, UniProt P17947 1-270). In short, it runs like this:
as §1

The target of another test is SPIB (Homo sapiens, UniProt Q01892 1-262). In short, it runs like this:
as §1

The target of a further test is T6, ELK3 (Homo sapiens, UniProt P41970 1-407).
T6 sequence: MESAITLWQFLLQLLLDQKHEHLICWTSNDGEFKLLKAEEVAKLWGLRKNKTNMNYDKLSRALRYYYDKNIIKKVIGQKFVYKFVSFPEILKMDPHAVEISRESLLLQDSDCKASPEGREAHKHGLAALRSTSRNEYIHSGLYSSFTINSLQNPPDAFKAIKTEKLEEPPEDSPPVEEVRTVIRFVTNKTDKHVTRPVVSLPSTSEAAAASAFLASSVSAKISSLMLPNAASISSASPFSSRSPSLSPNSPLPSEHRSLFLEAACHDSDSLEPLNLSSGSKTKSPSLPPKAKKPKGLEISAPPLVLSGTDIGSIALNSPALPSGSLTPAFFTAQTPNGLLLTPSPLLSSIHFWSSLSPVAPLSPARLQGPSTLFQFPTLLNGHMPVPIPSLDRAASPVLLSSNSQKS
The method, boiled down:
as §1

Sequence of ELF1 (P32519 whole entry): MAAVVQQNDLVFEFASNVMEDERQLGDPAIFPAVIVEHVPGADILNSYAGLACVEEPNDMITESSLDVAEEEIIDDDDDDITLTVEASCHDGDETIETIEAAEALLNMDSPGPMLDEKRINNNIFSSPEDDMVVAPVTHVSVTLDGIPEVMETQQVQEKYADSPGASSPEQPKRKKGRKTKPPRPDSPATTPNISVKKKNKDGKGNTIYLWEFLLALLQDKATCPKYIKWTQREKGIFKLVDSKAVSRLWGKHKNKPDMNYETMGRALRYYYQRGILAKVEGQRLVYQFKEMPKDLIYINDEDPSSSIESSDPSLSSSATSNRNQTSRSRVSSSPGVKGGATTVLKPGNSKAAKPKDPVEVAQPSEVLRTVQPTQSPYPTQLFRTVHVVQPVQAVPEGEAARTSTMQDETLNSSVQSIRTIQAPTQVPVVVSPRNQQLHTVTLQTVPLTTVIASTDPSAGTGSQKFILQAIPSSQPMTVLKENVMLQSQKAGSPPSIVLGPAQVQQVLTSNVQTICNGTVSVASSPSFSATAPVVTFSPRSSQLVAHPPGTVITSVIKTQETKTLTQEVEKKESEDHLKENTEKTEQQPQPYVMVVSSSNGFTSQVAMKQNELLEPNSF
Sequence of SPIB (Q01892 whole entry): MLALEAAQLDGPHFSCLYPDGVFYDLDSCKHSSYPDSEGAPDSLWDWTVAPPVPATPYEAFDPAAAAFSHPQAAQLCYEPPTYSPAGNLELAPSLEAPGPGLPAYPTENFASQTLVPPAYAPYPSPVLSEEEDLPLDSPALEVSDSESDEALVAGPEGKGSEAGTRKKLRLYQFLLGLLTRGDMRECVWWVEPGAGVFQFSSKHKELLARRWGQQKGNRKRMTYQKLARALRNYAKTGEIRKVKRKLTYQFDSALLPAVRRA

Turning to CGTATC, the binding signal was 1.2 fold enrichment (6-mer frequency, TF over GST control) in the test with FLI1; 1.3 fold enrichment (6-mer frequency, TF over GST control) with ELK1; 1.29 fold enrichment (6-mer frequency, TF over GST control) with GABPA; 1.28 fold enrichment (6-mer frequency, TF over GST control) in the test with ERG; 1.23 fold enrichment (6-mer frequency, TF over GST control) with ELF1; 1.25 fold enrichment (6-mer frequency, TF over GST control) with EHF. For the same sequence, the binding signal in the test with SPI1 was 1.11 fold enrichment (6-mer frequency, TF over GST control); with SPIB, 1.2 fold enrichment (6-mer frequency, TF over GST control); with ELK3 it was 1.21 fold enrichment (6-mer frequency, TF over GST control).

In the case of TGCACG, the binding signal in the test with FLI1 is 1.12 fold enrichment (6-mer frequency, TF over GST control); in the test with ELK1, 1.06 fold enrichment (6-mer frequency, TF over GST control); with GABPA, 1.18 fold enrichment (6-mer frequency, TF over GST control); with ERG, 1.03 fold enrichment (6-mer frequency, TF over GST control); with ELF1 it was 1.16 fold enrichment (6-mer frequency, TF over GST control); with EHF it was 1.22 fold enrichment (6-mer frequency, TF over GST control). In addition, the binding signal was 1.12 fold enrichment (6-mer frequency, TF over GST control) with SPI1; 1.23 fold enrichment (6-mer frequency, TF over GST control) with SPIB; 1.15 fold enrichment (6-mer frequency, TF over GST control) with ELK3.

With CCACTC, the binding signal was 1.23 fold enrichment (6-mer frequency, TF over GST control) with FLI1; 1.32 fold enrichment (6-mer frequency, TF over GST control) in the test with ELK1; 1.29 fold enrichment (6-mer frequency, TF over GST control) with GABPA; 1.19 fold enrichment (6-mer frequency, TF over GST control) in the test with ERG; 1.28 fold enrichment (6-mer frequency, TF over GST control) with ELF1; 1.16 fold enrichment (6-mer frequency, TF over GST control) with EHF. Also, the binding signal in the test with SPI1 is 1.09 fold enrichment (6-mer frequency, TF over GST control); with SPIB it was 1.16 fold enrichment (6-mer frequency, TF over GST control); with ELK3, 1.3 fold enrichment (6-mer frequency, TF over GST control).

Consider ACTCGA, for which the binding signal in the test with FLI1 is 1.35 fold enrichment (6-mer frequency, TF over GST control); with ELK1, 1.48 fold enrichment (6-mer frequency, TF over GST control); in the test with GABPA it was 1.44 fold enrichment (6-mer frequency, TF over GST control); in the test with ERG it was 1.22 fold enrichment (6-mer frequency, TF over GST control); with ELF1, 1.49 fold enrichment (6-mer frequency, TF over GST control); in the test with EHF it was 1.14 fold enrichment (6-mer frequency, TF over GST control). In addition, the binding signal with SPI1 was 1.26 fold enrichment (6-mer frequency, TF over GST control); in the test with SPIB it was 1.24 fold enrichment (6-mer frequency, TF over GST control); with ELK3 it was 1.27 fold enrichment (6-mer frequency, TF over GST control).

As for CCGTCC, the binding signal in the test with FLI1 was 1.37 fold enrichment (6-mer frequency, TF over GST control); with ELK1 it was 1.37 fold enrichment (6-mer frequency, TF over GST control); with GABPA it was 1.29 fold enrichment (6-mer frequency, TF over GST control); in the test with ERG it was 1.42 fold enrichment (6-mer frequency, TF over GST control); with ELF1, 1.37 fold enrichment (6-mer frequency, TF over GST control); with EHF, 1.42 fold enrichment (6-mer frequency, TF over GST control). Besides, the binding signal with SPI1 was 1.21 fold enrichment (6-mer frequency, TF over GST control); with SPIB, 1.25 fold enrichment (6-mer frequency, TF over GST control); with ELK3 it was 1.39 fold enrichment (6-mer frequency, TF over GST control).

As for AACAGG, the binding signal was 1.2 fold enrichment (6-mer frequency, TF over GST control) with FLI1; 1.16 fold enrichment (6-mer frequency, TF over GST control) with ELK1; 1.13 fold enrichment (6-mer frequency, TF over GST control) with GABPA; 1.23 fold enrichment (6-mer frequency, TF over GST control) with ERG; 1.08 fold enrichment (6-mer frequency, TF over GST control) with ELF1; 1.18 fold enrichment (6-mer frequency, TF over GST control) with EHF. For the same sequence, the binding signal was 1.43 fold enrichment (6-mer frequency, TF over GST control) with SPI1; 1.16 fold enrichment (6-mer frequency, TF over GST control) in the test with SPIB; 1.11 fold enrichment (6-mer frequency, TF over GST control) with ELK3.

On to TAACTT, for which the binding signal in the test with FLI1 was 1.41 fold enrichment (6-mer frequency, TF over GST control); with ELK1, 1.39 fold enrichment (6-mer frequency, TF over GST control); in the test with GABPA, 1.34 fold enrichment (6-mer frequency, TF over GST control); in the test with ERG, 1.34 fold enrichment (6-mer frequency, TF over GST control); in the test with ELF1 it was 1.46 fold enrichment (6-mer frequency, TF over GST control); in the test with EHF, 1.35 fold enrichment (6-mer frequency, TF over GST control). The binding signal was 1.62 fold enrichment (6-mer frequency, TF over GST control) with SPI1; 1.43 fold enrichment (6-mer frequency, TF over GST control) with SPIB; 1.27 fold enrichment (6-mer frequency, TF over GST control) in the test with ELK3.

The values above are taken from publication PMC7862700, “An all-to-all approach to the identification of sequence-specific readers for epigenetic DNA modifications on cytosine”.
